esBAF inh: Bmi1 luciferase reporter increase in mESCs, primary screen, esBAF inhibitor project, mouse ES cells, Bmi1 luciferase knock-in, single point. 24 h; 100% = twice the neutral-well signal. AID 602393, 2012. 350,000 compounds, 2% hits. reporter increase, % at 12.5 µM; in the data active means activation above about 40%; inconclusive means no clear call, values can overlap the other calls;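 further: 0% = median of the plate's neutral control wells and 100% = double that signal; a rise in the Bmi1 reporter signal indicates esBAF inhibition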
Wnt act: Wnt/beta-catenin pathway activators, primary screen, cell-based, plate reader, single point; Wnt/beta-catenin reporter cell assay, activator; activation, % at 9.35 µM; AID 743398, 2014; 300,000 compounds, 1.2% hits; in the data active means activation above about 30%, passing the limit was not always enough; inconclusive means no clear call, values can overlap the other calls;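 further: 0% = neutral control wells and 100% = positive control wells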
MITF act: activators of MITF-driven TRPM1 promoter reporter, primary screen, cell-based, SK-MEL-5, luciferase, single point. activation, % at 12.5 µM. 300,000 compounds, 0.75% hits. SK-MEL-5 TRPM1-promoter luciferase, 24 h; % of positive control, neutral wells = 0;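 active means mean activation of at least 80% with every replicate also reaching 80%; inconclusive means mean reaches 80% but some replicate falls short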;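 further: 0% = neutral control wells and 100% = parthenolide positive control wells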
Vif inh: HIV Vif self-association inhibitors, primary screen, imaging, HEK293T, single point; inhibition, % at 7.49 µM; 340,000 compounds, 0.35% hits; AID 602346, 2012; HEK293T cells, Vif self-association by quenched fluorescence, 24 h; in the data active means inhibition above about 50%, passing the limit was not always enough; inconclusive means no clear call, values can overlap the other calls; inactive means below about 31%
Glyco luc inh: increase of ERlucT glycosylation luciferase signal, primary screen, N-linked glycosylation inhibitor project, D54 ERlucT cells, luminescence, set 2; D54 ERlucT glycosylation luciferase reporter, 24 h; percent of 100 nM tunicamycin response; reporter increase, % at 12.5 µM; 360,000 compounds, 0.23% hits; AID 588692, 2011;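 active means mean luciferase reporter signal, scaled so untreated is 0 and the glycosylation-blocking control 100, at or above a set limit in every replicate; inconclusive means mean reaches the limit but not every replicate does; inactive means mean below the limit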;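 further: luciferase carries N-glycosylation sites so blocking glycosylation raises the light; 0% = median of neutral control wells and 100% = median of 100 nM tunicamycin wells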
PfHsp90 yeast 2: growth inhibition of PfHsp90-expressing yeast, primary screen, antimalarial PfHsp90 inhibitor project, S. cerevisiae, BacTiter-Glo luminescence, single point, set 2; inhibition, % at 9.4 µM; BacTiter-Glo ATP, 48 h; yeast lacking PDR1 and PDR3 efflux regulators; 310,000 compounds, 0.32% hits;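 active means every replicate shows inhibition above about 80%, whatever the replicate mean, limit read from the data; inconclusive means mean inhibition reaches the set limit but some replicate falls short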;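 further: 0% = DMSO neutral controls and 100% = 20 µM radicicol positive controls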
* marks the source's active call; other numbers are inactive results; ? = inconclusive; / = no result shown; ! = not active in a repeat. A selection: hits, their analogues and other compounds. The true share with any hit is near 3%.

SMILES	esBAF inh	Wnt act	MITF act	Vif inh	Glyco luc inh	PfHsp90 yeast 2
COc1ccc(NC(=S)NC(=O)c2ccc3c(c2)OCCO3)cc1	54.2*	-4.5	70.3	-1.2	-3.4	-3.3
CC1(C)CC2CC(C)(CN2C(=O)COC(=O)c2cccc(O)c2)C1 (stereo unspecified)	-1.7	-3.6	-3.5	0.2	1.1	/
CC(=O)Nc1cccc(NC(=O)c2ccco2)c1	-3.9	/	/	-0.5	1.5	16.2
Cn1c2ccccc2c(=O)c2ccc(Cl)cc21	30.7	5.2	/	3.4	7.4	/
O=C(CSc1ccccn1)c1ccc(F)cc1	28.3	/	58.4	?	-0.3	3.5
Cc1ccc(CSc2nnc(-c3ccccn3)n2Cc2cccs2)cc1	14.7	-2.7	/	/	9.2	/
Cc1ccc(CSCC(=O)N(C)CC(=O)Nc2ccc(Br)cc2C)cc1	-3.3	-0.7	-1.5	3.1	0.5	0.2
CCCCCC(=O)N1CC2(CC(c3cccc(NC(=O)c4ccccc4)c3)=NO2)C[C@@H]1C(N)=O (stereo partly specified)	/	-1.3	4.7	/	1.6	/
O=[N+]([O-])c1ccc(C(=S)N2CCN(c3ccc(F)cc3)CC2)cc1	/	-0.6	-17.8	1.7	-1.8	-2.2
Clc1ccc(-c2cnc3ccccc3n2)cc1	/	/	45.5	2.0	-2.5	-3.6
O=C(N/N=C/c1ccc(N2CCOCC2)cc1)c1ccccn1	/	35.7*	67.3	-0.6	-9.7	-5.6
COc1c(OC(C)=O)ccc(/C=C/c2ccc3cccc(OC)c3n2)c1[N+](=O)[O-]	/	32.1*	17.2	-7.6	4.5	-7.3
Nc1ccc2nc(-c3ccccc3)c(-c3ccccc3)nc2c1	-3.9	-3.5	-19.0	-13.8	32.7*	-38.4
C[C@@H]1CN([C@@H](C)CO)C(=O)c2c(c3ccccc3n2C)-c2ccccc2CO[C@H]1CN(C)C(=O)Nc1ccc2c(c1)OCO2	86.4*	/	/	/	/	/
COc1ccc(NC(=O)Nc2nnc(-c3ccco3)s2)cc1	30.4	53.5*	78.2	-3.4	-2.3	1.6
O=C(Cc1ccccc1)Nc1ccc(N2CCOCC2)cc1	/	25.6	15.1	59.3*	-0.3	-4.6
CS/C(N)=N/N=C/c1cc(C)ccc1O	/	88.1*	?	-0.6	-5.9	-6.9
O=C(Nc1ccc(N2CCOCC2)c(Cl)c1)c1ccc(Cl)cc1	45.3*	18.8	68.2	1.1	-5.8	-7.4
COc1ccc(/C=C2/C(=O)N(c3ccccc3)N=C2C)cc1OC	-10.0	0.4	/	15.2	4.4	5.5
COc1cc(OC)cc(C(=O)NC2=NCCS2)c1	/	/	7.1	?	3.6	9.1
CN(C)c1ccc(/C=C(\C#N)c2ccccn2)cc1	/	/	-69.3	0.8	-19.2	20.4
O=C(NC(=S)Nc1ccccc1N1CCCCC1)c1ccco1	-4.1	-1.9	0.6	-4.8	-2.6	-10.9
COc1cc(NC(=O)c2ccccc2OCc2ccccc2)cc(OC)c1OC	-2.9	0.4	5.2	6.1	27.8*	-2.5
Cc1cn(CCC(=O)Nc2ccccc2N2CCOCC2)c2ccccc12	/	-1.7	/	-3.7	-1.9	-1.4
O=C(NCC(c1ccc(F)cc1)N1CCOCC1)c1c(F)cccc1F (stereo unspecified)	2.6	38.7*	2.5	-2.3	0.5	11.3
SMILES	esBAF inh	Wnt act	MITF act	Vif inh	Glyco luc inh	PfHsp90 yeast 2
CCOc1cc(/C=N/NC(=O)c2ccccn2)ccc1OC(=O)c1cccs1	18.4	7.3	15.3	2.2	3.8	-16.6
CCCSc1nnc(-c2c[nH]c3ccccc23)n1C	43.6*	-21.2	40.2	-5.5	-2.1	10.4
CCOc1ncccc1C(=O)N1CCN(c2cc(Cl)ccc2C)CC1	/	-5.6	-17.2	0.9	30.2*	-3.0
O=C(Cc1nc2ccccc2[nH]1)c1ccc([N+](=O)[O-])cc1	/	57.7*	59.4	-1.4	-6.3	-11.5
c1ccc(CCc2nc3ccccc3[nH]2)cc1	20.4	41.9*	69.0	8.4	-0.1	-2.8
CC(=O)N1C[C@H]2[C@@H](c3ccccc31)[C@H](CO)N2S(=O)(=O)c1ccccc1	-2.5	/	/	/	/	/
Oc1ccc(-c2cnc3ccccc3n2)cc1	/	52.6*	?	-11.9	-6.1	-7.8
Cc1cc(C)c(C#N)c(Nc2ccc3c(c2)OCCO3)n1	-38.4	0.4	8.6	/	0.9	-1.8
N#C/C(=C\c1c[nH]c2ccccc12)C(=O)NC1CC1	70.9*	8.5	/	9.8	0.3	0.7
Cc1ccc(S(=O)(=O)Nc2cccc3c2O[C@@H](CN(C)C(=O)Nc2ccc4c(c2)OCO4)[C@@H](C)CN([C@@H](C)CO)C3=O)cc1	72.7*	/	/	/	/	/
CCOC(=O)C1(Cc2cccc(Cl)c2)CCCN(C(=O)CCOC)C1 (stereo unspecified)	7.9	-0.1	7.2	6.9	0.9	23.4
Cc1noc(C)c1-c1csc(N2CCC(C(N)=O)CC2)n1	74.4*	22.1	47.6	-2.3	4.2	/
CCOC(=O)c1c(CN(C)C)n(C)c2c(O)c(N=NC(N)=O)c3ccc(Br)cc3c12	-6.2	0.3	-7.4	-8.7	28.1*	23.9
CN1C(=O)c2cc(NC(=O)C3CCOCC3)ccc2OC[C@@H]2O[C@H](CC(=O)NCC3CC3)CC[C@H]21	-1.0	/	/	/	/	/
COc1cc(C)ccc1OCc1cc(C(=O)NC2CCOCC2)no1	46.9*	-2.2	/	/	0.5	/
Cc1cc(C)n2nc(-c3ccccc3)cc2n1	42.7*	12.0	11.7	-16.1	-5.0	4.8
Cc1cc(C)c(C#N)c(SCC(=O)Nc2ccc3c(c2)OCO3)n1	18.8	42.3*	24.7	-2.0	0.2	-56.7
COC1CCN(C(=O)c2cc(COc3cc(C)ccc3C)on2)CC1	28.7	13.8	/	4.0	2.6	/
CC(C)N(C(=O)COC(=O)[C@@H]1CC(O)CN1S(=O)(=O)c1ccc(C(C)(C)C)cc1)C(C)C (stereo partly specified)	-1.1	-1.5	4.2	0.9	2.4	-41.2
Cc1c(C(=O)Nc2ccc(Cl)cn2)oc2ccccc12	45.3*	27.6	22.8	4.7	-0.7	-24.4
Cn1ncc(Cl)c1C(=O)N1CCN(c2ccc(F)cc2)CC1	6.9	-1.2	1.1	-2.4	2.8	6.8
CCn1cc(C(=O)N2CCN(c3ccccn3)CC2)c(=O)c2cc(S(=O)(=O)N(C)C3CCCCC3)ccc21	/	-0.6	9.8	-4.1	-1.6	10.4
COC(=O)CCC(=O)c1oc2ccc(OC)cc2c1N	29.0	/	108.5*	2.0	-1.1	0.4

Compound activity (PubChem BioAssay)
